Bioassay records: PubChem BioAssay, several laboratories
Shown are actives, neighbours in structure and some others; about 27% of the full set was active somewhere.
CYP2C9 inhib = blockers of cytochrome P450 2C9 activity – biochemical, luminescence, ADME assay, primary screen | P11712 | CYP2C9 Supersomes, luciferin-H conversion | inhibition, % at 5 µM | 96,000 compounds, 20% hits | AID 777, 2007;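 active = blocking of liver enzyme CYP2C9 beyond about 50% at 5 µM, limit read from the data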
sEH inhibitor = soluble epoxide hydrolase inhibitors, primary screen, biochemical, human sEH; AID 707, 2007; Bifunctional epoxide hydrolase 2 (Homo sapiens), P34913; recombinant human sEH enzymatic activity assay; inhibition, % at 2 µM; 91,000 compounds, 0.34% hits; in the data active = inhibition above about 80%
Target sequence (P34913 whole entry, looked up): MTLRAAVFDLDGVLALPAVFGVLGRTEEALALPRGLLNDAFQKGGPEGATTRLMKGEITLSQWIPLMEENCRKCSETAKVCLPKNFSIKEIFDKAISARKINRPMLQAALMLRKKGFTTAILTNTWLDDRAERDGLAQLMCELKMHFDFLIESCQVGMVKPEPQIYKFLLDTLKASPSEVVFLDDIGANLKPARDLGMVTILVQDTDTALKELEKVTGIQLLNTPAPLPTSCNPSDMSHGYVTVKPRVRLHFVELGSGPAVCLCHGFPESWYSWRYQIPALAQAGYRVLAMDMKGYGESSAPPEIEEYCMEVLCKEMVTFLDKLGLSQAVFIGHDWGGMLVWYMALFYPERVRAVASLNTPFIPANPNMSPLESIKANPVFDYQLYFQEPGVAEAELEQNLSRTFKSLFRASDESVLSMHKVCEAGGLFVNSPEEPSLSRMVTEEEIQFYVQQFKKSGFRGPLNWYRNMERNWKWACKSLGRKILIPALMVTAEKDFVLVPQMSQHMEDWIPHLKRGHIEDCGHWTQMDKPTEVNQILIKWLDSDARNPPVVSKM
CYP2C19 act = human CYP2C19 activators, primary screen, biochemical, luminescence; AID 1025, 2008; recombinant CYP2C19, luciferin-H EGE luminescence; active compounds read high; 0 = fully inhibited enzyme, 1 = untreated enzyme; 96,000 tested, under 10 active; activation factor at 5 µM;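 active = activation factor of at least 2 at 5 µM in the primary screen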;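 also: 0 = wells with 2.5 mM tranylcypromine and 1 = vehicle-only wells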
sEH act = soluble epoxide hydrolase activators, primary screen, biochemical, human sEH. Bifunctional epoxide hydrolase 2 (Homo sapiens), P34913. activation, % at 2 µM. purified human sEH enzymatic activity, activator screen. 91,000 compounds, 0.04% hits; in the data active = activation above about 37%
CYP2C19 inhib = blockers of cytochrome P450 2C19 activity – biochemical, luminescence, ADME assay, primary screen | P33261 | CYP2C19 Supersomes, luciferin-H EGE luminescence, 30 min | inhibition, % at 5 µM | 96,000 compounds, 21% hits;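 active = CYP2C19 inhibition above a set limit at 5 µM in the primary screen, cut at about 50% in these data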;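 also: plate controls were negative control wells for no effect and 2.5 mM tranylcypromine positive control for full effect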
CYP2C9 act = human CYP2C9 activators, primary screen, biochemical, luminescence. recombinant CYP2C9, luciferin-H conversion; active compounds read high; factor 1 = untreated enzyme, 0 = blocked. activation factor at 5 µM. 96,000 compounds, 1.4% hits;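 active = activation factor of 2 or more for CYP2C9 at a 5 µM dose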;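 also: 0 = sulfaphenazole-blocked wells and 1 = vehicle-only wells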
The depositor's hits bear a star; nt = not tested or not shown.

SMILES	CYP2C9 inhib	sEH inhibitor	CYP2C19 act	sEH act	CYP2C19 inhib	CYP2C9 act
Cc1ccc2[nH]c(=O)c(C3C(C#N)=C(N)Oc4c3ccc3cccnc43)cc2c1 (centres undefined)	62.1*	-6.0	1.1	3.6	-13.8	0.4
O=C(NCc1ccccc1)C1CCN(C(=O)NCc2ccccc2)CC1	2.7	nt	1.1	nt	-7.3	1
CCn1c(SCC(=O)c2ccc(OC)cc2)nnc1C(C)NC(=O)c1ccc(OC)cc1 (centres undefined)	16.8	-3.4	0.7	5.6	28.0	0.8
Clc1ccc(OCCCc2nc(-c3cccnc3)no2)c(Cl)c1	30.1	-8.9	0.9	8.4	11.3	0.7
CCOC(=O)/C(=C\c1cccnc1)C(=O)c1cc(C(C)=O)c(Nc2ccccc2)s1	99.8*	3.1	0.3	-7.2	65.0*	0
O=C(NCCN1CCOCC1)C1CCC(CNS(=O)(=O)c2ccc(Cl)cc2)CC1 (centres undefined)	-0.3	4.8	0.9	-7.5	11.1	1
CC(=O)c1c(C)[nH]c(C(=O)NCCN2CCC(C)CC2)c1C	-2.4	nt	1.1	nt	-7.3	1
CCN(c1cccc(C)c1)S(=O)(=O)c1cnc[nH]1	98.2*	-16.1	0	15.6	96.7*	0
CCN=C1SC(C(=O)Nc2cccc(C)c2)CC(=O)N1CC (centres undefined)	-141.3	-5.2	0.2	7.5	80.2*	2.4*
Cc1ccc(NC(=O)NC2(C(=O)NCc3ccco3)CCCCC2)cc1	53.8*	-12.9	0.1	13.0	93.0*	0.5
CNC(=S)NN(c1ccccc1)c1ccccc1	8.2	2.3	0.2	0.5	77.5*	0.9
Cc1ccc(NC(=O)N2CCC(=O)N2)cc1	-4.8	6.0	1.1	-3.2	-10.2	1
O=C(c1ccc2ncsc2c1)N1CCN(c2ccc(O)cc2)CC1	15.8	-7.8	0.9	9.1	6.3	0.8
Cc1nn(C)cc1/C=C/C(=O)c1ccccc1	14.8	-3.1	0.7	5.1	34.8	0.9
O=C(CN1CCCN(S(=O)(=O)c2ccc(Br)cc2)CC1)Nc1ccc2c(c1)OCO2	nt	12.1	nt	-7.6	nt	nt
CCOC(=O)C1=C(C)Nc2ncnn2C1/C=C/c1ccccc1 (centres undefined)	62.9*	4.9	0.4	-3.7	57.0*	0.4
C/C(CC(=O)Nc1cc(Cl)ccc1Cl)=N\NC(N)=S	8.7	-5.8	0.8	8.7	18.0	0.9
O=C(CSc1ccc2nnc(-c3ccncc3)n2n1)Nc1ccc2c(c1)OCCO2	56.5*	11.2	0.9	-11.8	6.0	0.4
O=C(O)c1ccc(Cl)c(S(=O)(=O)NCc2ccco2)c1	-1.4	-4.2	1	3.0	-3.1	1
CCCCOc1ccc(C(=O)N/C(=C\c2ccc(OC)cc2)C(=O)OCc2ccco2)cc1	65.1*	15.9	0.6	-14.0	37.5	0.3
O=C(Nc1ccc(Br)cc1)N1CCCCCCC1	-3.6	54.2	0.1	-55.7	92.7*	1
O=C(O)CSc1nc2ccccc2c(=O)[nH]1	-8.7	-12.1	1.1	13.8	-7.3	1.1
O=C(NCc1ccc2c(c1)OCO2)C1CCCN(S(=O)(=O)c2cccnc2)C1 (centres undefined)	49.5	11.1	1	-11.9	-1.5	0.5
CC(C)n1cc(/C=C(\C#N)S(=O)(=O)c2ccccc2)c2ccccc21	69.6*	4.8	0.6	-1.2	37.3	0.3
O=C(CCN1C(=O)COc2ccccc21)NCc1cccs1	-9.5	3.4	0.2	-4.1	84.1*	1.1
SMILES	CYP2C9 inhib	sEH inhibitor	CYP2C19 act	sEH act	CYP2C19 inhib	CYP2C9 act
Cn1cc(S(=O)(=O)CC(=O)N2CCc3ccccc32)c2ccccc21	42.0	3.0	0.3	-4.0	66.9*	0.6
O=C(N/N=C/c1cc2ccccc2nc1Cl)/C(=C/c1cccs1)NC(=O)c1ccccc1	43.1	-15.9	0.2	18.1	80.5*	0.6
COCCNC(=O)C1CCC(Cn2c(=S)[nH]c3ccccc3c2=O)CC1 (centres undefined)	60.7*	57.6	0.5	-57.8	53.3*	0.4
CC1Cc2ccccc2N1C(=O)CN1CCC(n2nnc3cc(C(F)(F)F)ccc32)CC1 (centres undefined)	44.5	-2.8	0.5	3.6	50.5*	0.6
COC(=O)c1ccc(COc2nc(C)cc(C)c2C#N)o1	23.5	-0.2	0.3	0.1	70.4*	0.8
CCCCCC(C)n1[nH]c(=O)c2c(C)cc(C)nc21 (centres undefined)	65.6*	nt	0	nt	97.9*	0.3
c1ccc(-c2nc(N3CCCCCC3)nc(-n3ccnc3)n2)cc1	2.7	-3.9	0.8	1.9	21.6	1
CCOC(=O)c1ccc(N2C(=O)CC(Nc3ccc(CCO)cc3)C2=O)cc1 (centres undefined)	39.7	7.3	0.8	-7.3	18.4	0.6
CCOc1ccc(-c2cc(C(=O)N3CCN(c4ccccn4)CC3)c3ccccc3n2)cc1	20.6	-0.3	0.9	1.6	5.9	0.8
O=C(COc1ccc(-n2cnnn2)cc1)NC(=O)NCc1ccccc1	15.9	1.1	0.8	-0.9	16.6	0.8
CC1C(=O)CCN(C(C)(C)C)C1C (centres undefined)	13.2	-10.8	1.1	10.4	-5.4	0.9
Cc1nnc(NC(=O)CSc2nnc(-c3ccc(S(=O)(=O)N4CCCC4)cc3)n2C)s1	nt	-5.2	nt	4.8	nt	nt
COc1cc2c(c(OC)c1)C(c1ccncc1)CC(=O)N2 (centres undefined)	90.0*	nt	0.2	nt	76.5*	0.1
Cc1cc(Nc2ccccc2)n(CCOC(=O)COc2ccccc2)n1	22.4	6.6	0.7	-3.8	32.6	0.8
COc1ccc(C2=NN(CN3C(=O)C(=O)c4ccccc43)C(c3ccc(C)cc3)C2)cc1 (centres undefined)	75.6*	3.0	0.5	-1.7	51.1*	0.2
Cc1nnc(C)n1/N=C/c1ccc(-c2ccccc2)cc1	-8.3	9.1	1	-9.7	-3.3	1.1
c1ccc2c(CSc3nnc(-c4ccncc4)o3)cccc2c1	91.3*	-12.1	0	10.9	96.4*	0.1
CC(NC(=O)c1ccccc1Cl)C(=O)O (centres undefined)	12.3	-4.8	1.1	2.3	-8.0	0.9
CCN(CC)S(=O)(=O)c1ccc2oc(C(=O)O)c(C)c2c1	76.7*	-3.6	1	0.1	-3.5	0.2
COC(=O)c1cc(OC)c(OC)cc1NC(=O)CC1CCCCC1	51.1*	11.2	0.8	-7.8	22.7	0.5
Cc1ccc(NC(=O)c2cc(S(=O)(=O)N3CCCCC3)ccc2N2CCOCC2)cc1F	68.4*	0.2	1.1	2.6	-7.0	0.3
CCC(C)NC(=O)CSc1nc2n[nH]c(C)c2c(=N)n1-c1ccc(OC)cc1 (centres undefined)	-4.4	nt	0.9	nt	5.4	1
O=C(OC(C(=O)NCc1cccs1)c1ccccn1)c1cccs1 (centres undefined)	23.2	3.1	0.4	-0.5	59.1*	0.8
